Compound activity: PubChem, National Center for Advancing Translational Sciences (NCATS)
PTHR1 agonist: qHTS for PTHR1 Agonists: Primary Screen | 0.075% of 410,000 active | Parathyroid hormone/parathyroid hormone-related peptide receptor (Homo sapiens), Q03431 | HEK293 GP2 PTHR1 cells, GloSensor cAMP luminescence, 1 h | Potency, µM (series often up to 115 µM), without a hit: at the top dose activation, usual class: activators; also: potency is read from the fitted curve at half-maximal effect; nearly all actives have a fitted effect of over 55% in size
Target sequence (Q03431 whole entry, looked up): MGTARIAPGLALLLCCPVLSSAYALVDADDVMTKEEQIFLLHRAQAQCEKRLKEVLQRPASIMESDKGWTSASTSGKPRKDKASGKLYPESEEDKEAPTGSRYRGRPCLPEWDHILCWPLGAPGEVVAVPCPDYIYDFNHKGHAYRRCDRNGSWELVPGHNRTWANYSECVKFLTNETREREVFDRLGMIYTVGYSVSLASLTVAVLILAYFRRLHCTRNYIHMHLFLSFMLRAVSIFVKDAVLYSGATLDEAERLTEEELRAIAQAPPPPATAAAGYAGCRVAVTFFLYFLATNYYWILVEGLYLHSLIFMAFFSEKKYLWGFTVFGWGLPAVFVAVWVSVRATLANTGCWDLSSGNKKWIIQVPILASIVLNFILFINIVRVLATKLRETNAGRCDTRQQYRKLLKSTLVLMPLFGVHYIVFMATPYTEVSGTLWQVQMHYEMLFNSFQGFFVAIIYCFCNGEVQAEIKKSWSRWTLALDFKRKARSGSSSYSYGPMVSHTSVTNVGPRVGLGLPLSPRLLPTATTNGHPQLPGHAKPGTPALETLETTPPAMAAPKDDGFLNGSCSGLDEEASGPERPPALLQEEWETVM
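HEK-293-derived GP2 cells expressing PTHR1 and a GloSensor cAMP reporter, 3,000/well, plated overnight, given luciferin plus IBMX (each 0.5 mM as added) for 1 h at 37 °C, then compound for 1 h at 37 °C. Luminescence was read after 15 min at room temperature.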
gsp agonist: qHTS for Agonist of gsp, the Etiologic Mutation Responsible for Fibrous Dysplasia/McCune-Albright Syndrome: qHTS. gsp mutant cells, cAMP HTRF, 30 min. Potency, µM (titrated, usually from 76.9 µM), for the others: at the top dose activation (cAMP increase), most hits filed as activators. 0.13% of 340,000 active; active = well fitted activation curve with a large enough effect; inconclusive = small, poorly fitted or top-dose-only effect, or another doubt; inactive = no such curve, though single readings can be large or run the other way; cell line not stated here;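 also: phosphodiesterase inhibitor Ro 20-1724 added with compounds to block cAMP breakdown; potency is read from the fitted curve at half-maximal effect; nearly all actives have a fitted effect of over 60% in size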
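Cells in DMEM/10% FBS with G418 were pretreated with compounds in DMSO plus […] (300 uM stock) for 30 min at 37C. cAMP was measured by HTRF (cAMP-d2 plus anti-cAMP antibody-K) after 30 min at room temperature.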
RXFP1 agonist: qHTS Assay for Agonists of the Relaxin Receptor RXFP1; Relaxin receptor 1 (Homo sapiens), Q9HBX9; HEK293T-RXFP1 cAMP TR-FRET, 30 min; response scale: percent of porcine relaxin response, buffer zero; Potency, µM (series often up to 57.5 µM), for the others: at the highest dose activation, usual class: activators; 0.3% of 370,000 active; AID 2676, 2010; also: potency is read from the fitted curve at half-maximal effect; % is scaled to controls: 0 for no effect and ±100 for the full control effect; nearly all actives have a fitted effect of over 60% in size
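HEK293 cells stably expressing RXFP1, treated 30 min at 37C with compounds plus PDE4 inhibitor Ro 20174; cAMP measured by HTRF TR-FRET. Normalized to buffer and 29 nM porcine relaxin; EC50 by Hill fit.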
gsp antag: qHTS for Antagonists of gsp, the Etiologic Mutation Responsible for Fibrous Dysplasia/McCune-Albright Syndrome: qHTS | Potency, µM (highest dose often 76.9 µM), without a hit: at the top dose activity change, negative = inhibition, hits mostly inhibitors | gsp-mutant cells, cAMP HTRF, 30 min | 0.4% of 340,000 active | AID 624288, 2012; calls by dose curve; cell line not stated here;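 also: intracellular cAMP measured with PDE inhibitor Ro 20-1724 present during compound exposure; potency is read from the fitted curve at half-maximal effect; % is scaled to controls: 0 for no effect and ±100 for the full control effect; nearly all actives have a fitted effect of over 65% in size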
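G418-selected cells were plated in DMEM/10% FBS for 16-24 h at 37C, then treated with compounds plus the PDE inhibitor […] (300 uM solution added) for 30 min at 37C. Intracellular cAMP was measured by HTRF after 30 min lysis at room temperature.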
RXFP1 antag: qHTS Assay for Antagonists of the Relaxin Receptor RXFP1; HEK293-RXFP1, relaxin-stimulated cAMP HTRF, 30 min; active compounds read low; activity change, negative = inhibition, % at 57.5 µM; 0.59% of 350,000 active;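 active = activity change of -60% or lower, but not beyond a set lower limit; inconclusive = change between -60% and -40%, or beyond the set limit; inactive = change above -40%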; also: % is scaled to controls: 0 for no effect and ±100 for the full control effect
Active calls of the source: *; i = inactive; ? = inconclusive; . = no result given; [ ] = another dose, or the depositor's remark. Shown are actives, neighbours in structure and some others; about 1% of the full set was active somewhere. Unless noted, calls follow the shape of the dose curve; as a rule, active = well fitted curve in the direction sought with a large enough effect; inconclusive = small, poorly fitted or top-dose-only effect, or another doubt; inactive = no such curve, though single readings can be large; an effect the other way counts as inactive or inconclusive.

SMILES | PTHR1 agonist | gsp agonist | RXFP1 agonist | gsp antag | RXFP1 antag
Cc1cc(C)c(OCCCCNCc2ccccc2)c(Cl)c1 | i | ? | 1% | 6% | -107*
Cc1ccc(NC(=O)Cn2c(C)cc(C)c(C#N)c2=O)cc1 | -14% | . | 1% | . | -10
COc1ccc(OC)c(NC(=O)c2nnn(CC(=O)Nc3ccc(C(C)C)cc3)c2N)c1 | i | . | 0% | . | -36
COc1ccc(OC)c(NC(=O)CSc2cn(CC(=O)N3CCCCCC3)c3ccccc23)c1 | -29% | . | ? | . | -17
C[C@@H](c1ncncc1F)C(O)(Cn1cncn1)c1ccc(F)cc1F (some centres undefined) | . | . | . | . | -2
O=C(Nc1cccc(NC(=O)c2cccs2)c1)c1ccc(Br)cc1 | i | -29% | 3% | -21% | -71*
CCc1nnc(NC(=O)CSc2nc(-c3ccccc3)nc3ccccc23)s1 | -30% | 7.9µM* | 7% | 19% | -1
CCCNc1nc(Nc2ccc(C)cc2)nc(N2CCCC2)n1 | -10%[57.5 µM] | 16% | 0% | 32µM* | -38
CC(=O)c1ccc(NC(=O)c2nn(C)c3c2COc2ccccc2-3)cc1 | -45% | . | 2% | . | 4
Cc1ccc(Nc2nc(C)nc(N)c2S(=O)(=O)c2ccccc2)cc1 | i | . | 2% | . | .
CCN(CC)S(=O)(=O)c1ccc(O)c(NC(=O)c2cc(-c3cc(OC)c(OC)c(OC)c3)nc3ccccc23)c1 | -25% | ? | 9% | 35µM* | ?
CCc1ccc(C(O)(C(C)C)C(CN2CCOCC2)c2ccccc2)cc1 (centres undefined) | -16% | 0% | -1% | -9% | -78*
CCc1ccc2occ(CC(=O)NCc3ccccc3)c2c1 | -29% | . | 0% | . | ?
CN(C)/C=C/c1onc(-c2ccccc2Cl)c1C#N | -21% | -2%[15.4 µM] | -1% | 11µM* | -28
Cc1c(C(=O)N2CCCCC2C)sc2ncnc(N3CCc4ccccc4C3)c12 (centres undefined) | i | 6%[15.4 µM] | 1% | 11µM* | ?
O=C(CC1C(=O)N(c2ccccc2)C(=S)N1c1ccccc1)c1ccc(Br)cc1 (centres undefined) | i | 16%[15.4 µM] | 1% | -1% | -73*
Cc1cccc(COc2coc(CN3CCN(C(=O)c4ccco4)CC3)cc2=O)c1 | i | 0%[15.4 µM] | 1% | -1% | -1
O=C(N/N=C/c1cccc(O)c1)c1cc(-c2ccc3c(c2)OCO3)n[nH]1 | -32% | -42% | 0% | -34% | -69*
O=C(Nc1ccc2nc(SCC(=O)N3CCOCC3)sc2c1)c1cccc(F)c1 | -19% | . | 0% | . | -86*
COc1cc(C2C(C(=O)c3cc4ccccc4o3)=C(O)C(=O)N2CCN2CCOCC2)ccc1OCCC(C)C (centres undefined) | -34% | ? | 28µM* | 10% | -5
CCS(=O)(=O)Nc1ccc(C2=NN(C(=O)c3ccccc3)C(c3cccs3)C2)cc1 (centres undefined) | -2% | 6% | 0% | 28µM* | -17
CC(=O)c1cccc(NC(=O)c2ccc(-c3ccccc3[N+](=O)[O-])o2)c1 | -46% | 19%[15.4 µM] | 0% | 45µM* | -17
O=C(NCc1ccccc1)c1ccc(CSc2nc3cccnc3n2Cc2cccc(F)c2)cc1 | -13% | . | 4% | . | -7
COc1ccccc1OCCCCCc1c(C)n[nH]c1C | 10%[57.5 µM] | -13% | 0% | 35µM* | 7
O=C(Nc1ccc(F)cc1F)C1CCN(S(=O)(=O)c2ccc3[nH]c(=O)ccc3c2)CC1 | -14% | . | ? | . | .
